Assay results reported in PubChem BioAssay.
Calls of active or inactive are those of the source.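 How the source made its calls, unless noted: active means Her2 level under about 52% in both replicate screens, with viability over 70% of control (limit read from the data); inconclusive means Her2 under the limit in one screen only, or viability under 70%; inactive means Her2 level above the set limit.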

Key:
[1] = reducers of endogenous Her2 protein level, primary screen, SKBR3 breast tumor cells, AlphaScreen, ATP viability (AID 461); conditions: 18-24 h, measured here: SKBR3 viability, ATP luminescence, at 10 µM;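 on Her2 level: lower value means less Her2 protein in the cells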;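 on viability: percent of carrier control wells set as 100% viability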
[2] = biological target: Receptor tyrosine-protein kinase erbB-2 (Homo sapiens) (UniProt P04626); assay: as above; conditions: 18-24 h, at 10 µM, stronger effect = lower value
Sequence of Receptor tyrosine-protein kinase erbB-2 (Homo sapiens) (P04626 whole entry, looked up): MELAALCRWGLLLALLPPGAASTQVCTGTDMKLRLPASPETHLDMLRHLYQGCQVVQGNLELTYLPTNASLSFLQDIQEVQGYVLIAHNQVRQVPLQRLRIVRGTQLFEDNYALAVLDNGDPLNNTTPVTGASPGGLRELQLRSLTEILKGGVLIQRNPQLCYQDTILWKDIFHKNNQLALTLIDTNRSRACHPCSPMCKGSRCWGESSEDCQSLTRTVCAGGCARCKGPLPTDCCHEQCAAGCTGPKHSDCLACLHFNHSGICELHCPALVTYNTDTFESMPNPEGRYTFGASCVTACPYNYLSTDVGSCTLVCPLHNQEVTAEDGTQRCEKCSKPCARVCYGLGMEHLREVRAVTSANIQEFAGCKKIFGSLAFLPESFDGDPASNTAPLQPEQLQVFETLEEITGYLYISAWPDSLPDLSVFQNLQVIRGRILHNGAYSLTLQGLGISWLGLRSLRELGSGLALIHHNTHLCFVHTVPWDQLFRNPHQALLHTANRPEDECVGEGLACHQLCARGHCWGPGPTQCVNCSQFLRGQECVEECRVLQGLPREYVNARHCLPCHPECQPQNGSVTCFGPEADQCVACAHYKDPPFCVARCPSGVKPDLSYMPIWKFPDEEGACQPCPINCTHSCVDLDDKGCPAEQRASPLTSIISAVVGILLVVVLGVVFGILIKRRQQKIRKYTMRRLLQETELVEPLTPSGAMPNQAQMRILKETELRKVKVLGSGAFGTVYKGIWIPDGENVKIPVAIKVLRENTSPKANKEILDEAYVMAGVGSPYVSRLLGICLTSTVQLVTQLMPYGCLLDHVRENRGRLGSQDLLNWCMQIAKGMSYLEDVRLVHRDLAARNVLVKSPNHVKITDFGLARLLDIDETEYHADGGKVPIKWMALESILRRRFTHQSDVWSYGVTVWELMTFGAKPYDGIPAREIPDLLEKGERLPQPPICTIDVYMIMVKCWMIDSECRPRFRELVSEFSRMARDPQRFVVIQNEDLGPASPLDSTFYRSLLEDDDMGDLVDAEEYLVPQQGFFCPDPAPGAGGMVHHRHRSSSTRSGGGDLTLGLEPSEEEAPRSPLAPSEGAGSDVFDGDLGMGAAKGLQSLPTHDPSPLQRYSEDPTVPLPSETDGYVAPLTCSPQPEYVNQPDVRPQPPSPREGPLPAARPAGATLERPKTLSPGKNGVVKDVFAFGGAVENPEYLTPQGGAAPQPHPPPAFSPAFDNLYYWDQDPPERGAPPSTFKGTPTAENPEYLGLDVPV

[3] = SK-BR-3 cell growth inhibitors, pilot screen, 24 h, human (AID 572;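 active means viability at or below 10% of carrier control in both of two separate runs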;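 further: compound exposure lasted between 18 and 24 h rather than exactly 24 h; 100% = carrier-treated control wells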); conditions: SK-BR-3 viability, CellTiter-Glo luminescence, at 10 µM, stronger effect = lower value
[4] = HUVEC growth inhibition – cell-based, human, primary screen (AID 575;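 active means viability at or below 30% in both replicate assays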;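 further: 100% = median of untreated cell wells with 0.1% DMSO on each plate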); conditions: HUVEC proliferation, CellTiter-Glo luminescence, 72 h; at 10 µM; stronger effect = lower value
[5] = growth inhibitors of H69AR lung tumor, primary screen, human, duplicate replicates (AID 580;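 active means viability at or under a set limit in both replicates, limit being median viability minus 3 SD, cut at about 48% in these data, passing the limit was not always enough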;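 further: 100% = mean luminescence of untreated wells and 0% = no signal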); conditions: H69AR lung tumor cells viability, ATP luminescence, 72 h; at 10 µM; stronger effect = lower value
[6] = reversal of MRP1-mediated doxorubicin resistance, pilot screen, H69AR cells, doxorubicin co-treatment (AID 601;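 active means viability loss from added drug above about 55%, and viability with drug at most 40%, in both replicates, limit read from the data, passing the limit was not always enough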); conditions: CellTiter-Glo, 72 h, at 10 µM; for differential viability (reversal): stronger effect = higher value
[7] = 384-well plate pilot, post-Golgi transport modulator project, inhibition of yeast transport mutant growth (AID 636; in the data active means inhibition above about 31%); conditions: absorbance 615 nm, about 18 h, stronger effect = higher value
[8] = growth suppression of yeast trafficking mutant, preliminary HTS, modulators of trafficking downstream of Golgi apparatus project, 1536-format plate, OD 615 nm (AID 637; in the data active means inhibition above about 30%); conditions: yeast transport mutant growth, absorbance 615 nm, 18 h; stronger effect = higher value
[9] = H69AR cells + 2 uM doxorubicin, measured here: viability with 2 uM doxorubicin, stronger effect = lower value
[10] = H69AR cells, compound alone cytotoxicity

| Structure (SMILES) | viability [1] | Her2 level [2] | viability [3] | viability [4] | viability [5] | differential viability (reversal) ([6]; H69AR cells + 2 uM doxorubicin) | viability [6, 9] | viability [6, 10] | inhibition [7] | inhibition [8] |
| --- | --- | --- | --- | --- | --- | --- | --- | --- | --- | --- |
| N#CC(C(=O)Nc1ccc(Cl)c(Cl)c1)=C1Nc2ccccc2N1 | 90.5% | 72.5% (inactive) | 90.5% (inactive) | 36% (inactive) | 13.5% (active) | -10.8% (inactive) | 24.3% | 13.5% | -0.66% (inactive) | -1.61% (inactive) |
| O=C(c1ccccc1)N1CCN(CC2CC=CCC2)CC1 (stereo not given) | 82.5% | 79% (inactive) | 82.5% (inactive) | 102% (inactive) | 96.1% (inactive) | 2.54% (inactive) | 93.5% | 96.1% | -6.05% (inactive) | 2.5% (inactive) |
| COc1ccc(N2CCN(CCNS(=O)(=O)c3cccc4nsnc34)CC2)cc1 | 98% | 91% (inactive) | 98% (inactive) | 102% (inactive) | 91.1% (inactive) | -2.98% (inactive) | 94.1% | 91.1% | -5.2% (inactive) | 1.11% (inactive) |
| O=S(=O)(Nc1cccnc1)c1ccc2c(c1)OCCO2 | 91.5% | 92% (inactive) | 91.5% (inactive) | 99.7% (inactive) | 104% (inactive) | 12.1% (inactive) | 91.9% | 104% | -6.97% (inactive) | 3.17% (inactive) |
| CCN(CC)C(=O)C1CCC(CNS(=O)(=O)c2cccc3cccnc23)CC1 (stereo not given) | 92% | 97% (inactive) | 92% (inactive) | 89.9% (inactive) | 99.2% (inactive) | 2.08% (inactive) | 97.1% | 99.2% | -1.87% (inactive) | -2.3% (inactive) |
| Cc1c(C)c2cc(Cl)c(O)c(CN3CCCCC3)c2oc1=O | 97.5% | 112% (inactive) | 97.5% (inactive) | 102% (inactive) | 99% (inactive) | 3.51% (inactive) | 95.5% | 99% | 1.18% (inactive) | 5.57% (inactive) |
| CCOc1ccc(OCC)c(NC(=O)C2CCN(S(=O)(=O)c3cnc[nH]3)CC2)c1 | 95.5% | 99% (inactive) | 95.5% (inactive) | 96.2% (inactive) | 111% (inactive) | 11.1% (inactive) | 100% | 111% | -2.37% (inactive) | -2.74% (inactive) |
| CCCCC(=NCCO)C1=C(O)C(C(=O)OC)C(C)(C)CC1=O (stereo not given) | 90.5% | 93% (inactive) | 90.5% (inactive) | 99.7% (inactive) | 89.5% (inactive) | -0.975% (inactive) | 90.5% | 89.5% | -3.68% (inactive) | -3.81% (inactive) |
| O=C(Nc1ccc(SC(F)F)cc1)c1ccc2nccnc2c1 | 91.5% | 77.5% (inactive) | 91.5% (inactive) | 67% (inactive) | 92.1% (inactive) | 2.67% (inactive) | 89.4% | 92.1% | -2.53% (inactive) | -2.54% (inactive) |
| CCOC(=O)N1CCN(C(=O)c2ccc(N3C(=O)CCC3=O)cc2)CC1 | 110% | 110% (inactive) | 110% (inactive) | 104% (inactive) | 105% (inactive) | 17.4% (inactive) | 87.6% | 105% | -7.03% (inactive) | -9.83% (inactive) |
| Cc1nc2sc3c(c2c(=O)o1)CCC3 | 110% | 80.5% (inactive) | 110% (inactive) | 84.3% (inactive) | 88.1% (inactive) | -14.3% (inactive) | 102% | 88.1% | -3.42% (inactive) | 6.89% (inactive) |
| CC(C)OP(=O)(c1ccc(N(C)C)cc1)C(O)c1ccccc1F (stereo not given) | 128% | 113% (inactive) | 128% (inactive) | 103% (inactive) | 106% (inactive) | 19% (inactive) | 87.5% | 106% | -4.93% (inactive) | 3.06% (inactive) |
| COc1ccccc1C1/C(=C(/O)c2ccccc2)C(=O)C(=O)N1CC(C)C (stereo not given) | 104% | 89.5% (inactive) | 104% (inactive) | 81.4% (inactive) | 82.1% (inactive) | -2.33% (inactive) | 84.4% | 82.1% | -2.47% (inactive) | 5.24% (inactive) |
| Cc1[nH]n(C(N)=S)c(=O)c1C(c1ccccc1)C(C#N)C#N (stereo not given) | 96.5% | 152% (inactive) | 96.5% (inactive) | 70.8% (inactive) | 91.6% (inactive) | -0.72% (inactive) | 92.4% | 91.6% | 3.46% (inactive) | 20.2% (inactive) |
| CC1=C(C(=O)NCc2ccccn2)C2(CCC(C)CC2)OC1=O (stereo not given) | 94.5% | 99% (inactive) | 94.5% (inactive) | 103% (inactive) | 89.4% (inactive) | -0.25% (inactive) | 89.7% | 89.4% | -5.47% (inactive) | -1.97% (inactive) |
| CCCC(=O)Nc1ccc(OCC(=O)OC)cc1 | 99.5% | 78.5% (inactive) | 99.5% (inactive) | 89.9% (inactive) | 98.9% (inactive) | 5.34% (inactive) | 93.6% | 98.9% | -3.95% (inactive) | 0.79% (inactive) |

| Structure (SMILES) | viability [1] | Her2 level [2] | viability [3] | viability [4] | viability [5] | differential viability (reversal) ([6]; H69AR cells + 2 uM doxorubicin) | viability [6, 9] | viability [6, 10] | inhibition [7] | inhibition [8] |
| --- | --- | --- | --- | --- | --- | --- | --- | --- | --- | --- |
| COc1ccc(OC)c(C(=O)CSc2nc3ncccc3[nH]2)c1 | 94% | 108% (inactive) | 94% (inactive) | 96.6% (inactive) | 88.9% (inactive) | 7.8% (inactive) | 81.1% | 88.9% | -1.17% (inactive) | 12.5% (inactive) |
| O=C(CCSc1ccccc1)Nc1ccc(S(=O)(=O)N2CCOCC2)cc1 | 102% | 83.5% (inactive) | 102% (inactive) | 81.2% (inactive) | 104% (inactive) | 12.5% (inactive) | 91.6% | 104% | -9.18% (inactive) | -1.27% (inactive) |
| CCOc1ccc(OCC)c2sc(C)nc12 | 107% | 94% (inactive) | 107% (inactive) | 102% (inactive) | 99.5% (inactive) | 12.4% (inactive) | 87.1% | 99.5% | 0.79% (inactive) | 1.48% (inactive) |
| Cc1cccc2cc(CN(Cc3nnnn3C3CCCC3)C3CCCCC3)c(=O)[nH]c12 | 84.5% | 109% (inactive) | 84.5% (inactive) | 72.7% (inactive) | 79.4% (inactive) | 0.525% (inactive) | 78.9% | 79.4% | -1.71% (inactive) | -10.2% (inactive) |
| O=C(CN1CCN(C2CCCCC2)CC1)Nc1ccccc1-c1ccccc1 | 90.5% | 61% (inactive) | 90.5% (inactive) | 91.4% (inactive) | 84.7% (inactive) | 7.96% (inactive) | 76.7% | 84.7% | -3.24% (inactive) | 1.9% (inactive) |
| Fc1ccc(-c2cnc[nH]2)cc1 | 98.5% | 99.5% (inactive) | 98.5% (inactive) | 80.8% (inactive) | 96.7% (inactive) | 6.2% (inactive) | 90.4% | 96.7% | 1.32% (inactive) | -8.55% (inactive) |
| O=C(CN(Cc1ccc(F)cc1)C(=O)Cn1nnc2ccccc21)NCC1CCCO1 (stereo not given) | 110% | 90.5% (inactive) | 110% (inactive) | 118% (inactive) | 90.3% (inactive) | 4.51% (inactive) | 85.8% | 90.3% | 0.13% (inactive) | -1.64% (inactive) |
| CCC(C)(C)n1nnnc1C(c1ccc(OC)c(OC)c1)N1CCN(c2ccccc2)CC1 (stereo not given) | 85% | 86% (inactive) | 85% (inactive) | 90.2% (inactive) | 88.8% (inactive) | 9.98% (inactive) | 78.9% | 88.8% | -7.67% (inactive) | -0.16% (inactive) |
| COC(=O)c1oc2ccc(OC)cc2c1N | 107% | 88% (inactive) | 107% (inactive) | 82.4% (inactive) | 100% (inactive) | 13.9% (inactive) | 86.2% | 100% | -2.53% (inactive) | -4.84% (inactive) |
| Cn1c(N2CCC(C(N)=O)CC2)nc2c1c(=O)n(Cc1ccc(Br)cc1)c(=O)n2C | 95% | 84.5% (inactive) | 95% (inactive) | 98.5% (inactive) | 102% (inactive) | 8.06% (inactive) | 93.8% | 102% | 3.38% (inactive) | -5.08% (inactive) |
| CCn1c(C(=O)N2CCCC(C(=O)O)C2)cc2sccc21 (stereo not given) | 103% | 98.5% (inactive) | 103% (inactive) | 101% (inactive) | 93.8% (inactive) | 6.41% (inactive) | 87.4% | 93.8% | 0.53% (inactive) | -1.15% (inactive) |
| COc1ccc(-c2noc(CN3C(=O)c4ccccc4C3=O)n2)cc1 | 102% | 108% (inactive) | 102% (inactive) | 97.5% (inactive) | 102% (inactive) | 5.23% (inactive) | 96.4% | 102% | -0.92% (inactive) | 11.3% (inactive) |
| CCN(CC)C(=O)C1=C(C)NC(=O)NC1c1c(F)cccc1Cl (stereo not given) | 108% | 108% (inactive) | 108% (inactive) | 96.8% (inactive) | 101% (inactive) | 13.7% (inactive) | 87.2% | 101% | -3.82% (inactive) | 4.92% (inactive) |
| Cc1ccccc1NC(=O)CSc1nnc(Cc2cccn2C)n1-c1ccc(F)cc1 | 88.5% | 112% (inactive) | 88.5% (inactive) | 78.6% (inactive) | 100% (inactive) | -1.44% (inactive) | 102% | 100% | -0.9% (inactive) | -3.5% (inactive) |
| CN(CC(O)COCc1cccs1)C1CCCCC1 (stereo not given) | 93.5% | 90% (inactive) | 93.5% (inactive) | 93.2% (inactive) | 106% (inactive) | 10.9% (inactive) | 95.4% | 106% | -3.47% (inactive) | 5.57% (inactive) |
| CCOC(=O)N1CCC(Nc2c(-c3ccc(C)cc3)c(=O)c2=O)CC1 | 88.5% | 100% (inactive) | 88.5% (inactive) | 100% (inactive) | 94.5% (inactive) | 11.5% (inactive) | 83% | 94.5% | -8.42% (inactive) | -8.73% (inactive) |
